This is a sample that favours compounds with a hit; in the whole collection about 8.3% have one here.
MCF10A rerep = DNA re-replication induction in MCF 10a cells | MCF 10A DNA re-replication, Hoechst nuclear intensity, 48 h | Potency, µM (top dose mostly 46.1 µM), inactives show at the highest dose activity, positive = re-replication, most hits filed as activators | actives 2.9% (n = 350,000) | AID 624296; further: potency means the concentration at half of the fitted maximal effect; % of control where 0% means no effect; nearly all actives have a fitted effect of over 50% in size
RORgamma inh = blocks mouse ROR gamma transcriptional activity; P51450; Drosophila S2 Gal4-RORgamma UAS-luciferase reporter, 20 h; Potency, µM (top dose mostly 53.6 µM), for the others: top-dose activity change, negative = inhibition, actives largely listed as inhibitors; actives 5.4% (n = 310,000); further: potency means the concentration at half of the fitted maximal effect; on the % scale 0 is the no-effect control and ±100 the full control effect; nearly all actives have a fitted effect of over 60% in size
Target sequence (P51450 whole entry, looked up, the tested form may be a part): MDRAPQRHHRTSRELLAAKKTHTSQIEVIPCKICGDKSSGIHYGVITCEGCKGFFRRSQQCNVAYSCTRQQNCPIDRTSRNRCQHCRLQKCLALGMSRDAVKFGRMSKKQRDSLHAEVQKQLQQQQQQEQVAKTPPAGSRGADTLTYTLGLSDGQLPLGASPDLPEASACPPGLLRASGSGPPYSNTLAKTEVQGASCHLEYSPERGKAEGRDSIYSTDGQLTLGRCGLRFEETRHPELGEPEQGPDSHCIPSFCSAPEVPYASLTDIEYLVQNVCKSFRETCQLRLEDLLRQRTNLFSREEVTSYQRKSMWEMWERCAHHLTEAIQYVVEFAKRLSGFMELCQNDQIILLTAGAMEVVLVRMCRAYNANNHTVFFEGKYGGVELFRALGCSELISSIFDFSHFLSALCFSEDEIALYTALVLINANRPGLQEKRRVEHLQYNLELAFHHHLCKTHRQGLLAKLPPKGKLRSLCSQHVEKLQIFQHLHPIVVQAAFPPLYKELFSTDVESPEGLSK
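Drosophila Schneider cells stably carrying a metallothionein-driven Gal4 DBD–ROR gamma fusion and a UAS-Photinus luciferase reporter were exposed to compound for 1 hr, then induced with copper sulfate (700 uM final) for 20 hr at ambient temperature before luminescence reading.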
Giardia killer = Giardia lamblia killing. activity change, % at 7.66 µM, hits read low. actives 0.15% (n = 340,000). AID 540267. Giardia lamblia trophozoite viability; in the data active means activity change below about -80%; inconclusive means between about -30% and that limit;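 further: parasites exposed to compound for two days anaerobically before the ATP read; on the % scale 0 is the no-effect control and ±100 the full control effect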
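Luminescent ATP signal served as the viability read-out, measured 15-30 min after adding ATP detection reagent to trophozoites that had been incubated with compounds for 48 hrs at 37 deg C anaerobically at 100 cells/well.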
Gal4-VP16 FLuc = counter-screen for ROR gamma inhibitors: Gal4-VP16 reporter. Drosophila S2 Gal4-VP16 UAS-luciferase, luminescence, 20 h. Potency, µM (titrated, usually from 53.6 µM), inactives show at the top dose activity, negative = inhibition, most hits filed as inhibitors. actives 3.5% (n = 310,000). AID 2546;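 further: Gal4-VP16 expression switched on by copper sulfate through the metallothionein promoter; potency means the concentration at half of the fitted maximal effect; on the % scale 0 is the no-effect control and ±100 the full control effect; nearly all actives have a fitted effect of over 50% in size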
BCR signal inh = chronic active BCR signaling inhibition; ABC-DLBCL IkBa-CBG/CBR reporter, luminescence ratio, 4 h; Potency, µM (highest dose often 46.1 µM), inactives show at the top dose activity change, negative = inhibition, usual class: inhibitors; actives 0.05% (n = 340,000); active means well fitted inhibition curve with a large enough effect in the signal ratio, with a control signal flat, not every such curve was filed as active; inconclusive means small, poorly fitted or top-dose-only effect, or effect the other way, or a change in a side signal; the % refers to the signal ratio;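 further: potency means the concentration at half of the fitted maximal effect; plate controls were basal doxycycline-induced cells for no effect and cells given 10 µM MG132 for full effect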
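TMD8 ABC-DLBCL cells carrying doxycycline-inducible green luciferase fused to IkappaBalpha plus unfused red luciferase were exposed to compounds (up to 46 uM) for 4 hrs at 37C. Activity came from the overlap-corrected green/red luminescence ratio.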
SW480 rereplic = induces DNA re-replication in SW480 colon adenocarcinoma cells; Potency, µM (titrated, usually from 46.1 µM), for inactives: at the top dose re-replication activation, most hits filed as activators; AID 624297; actives 1.8% (n = 340,000); SW480 DNA re-replication, Hoechst DNA content imaging, 48 h; further: potency means the concentration at half of the fitted maximal effect; % of control where 0% means no effect; nearly all actives have a fitted effect of over 55% in size
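DNA re-replication was detected as more nuclei of elevated Hoechst intensity after 48 hr exposure to compound (23 nL pinned per well of 250 cells).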
Active calls of the source: *; ? = inconclusive; . = no result shown; [ ] = remark or other dose. Unless noted, the call rests on the fitted dose curve; in most records, active means well fitted curve in the direction sought with a large enough effect; inconclusive means small, poorly fitted or top-dose-only effect, or another doubt; inactive means no such curve, though single readings can be large; an effect the other way counts as inactive or inconclusive.

SMILES	MCF10A rerep	RORgamma inh	Giardia killer	Gal4-VP16 FLuc	BCR signal inh	SW480 rereplic
O=C(CCS(=O)(=O)Cc1ccccc1F)NCCc1ccc(Cl)cc1	1%	-1%	-3	-13%	1%	-60%
O=C(Nc1nc(-c2cc(F)ccc2F)cs1)c1ccccn1	-14%	0.1µM*	-2	1.3µM*	?	?
Cc1cc(C)nc(NC(=S)Nc2ccc(F)cc2F)c1	-33%	0.71µM*	11	-30%	8%	15%
O=C(c1ccc2c(=O)n(Cc3ccccc3)c(=S)[nH]c2c1)N1CCCC1	-22%	11µM*	-2	?	11%	-15%
COc1cc2c(cc1OC)C(=O)N1[C@H]3c4cc(C)ccc4OC[C@@H]3[C@H](c3ccccc3)[C@]1(C)C(=O)N2	15µM*	.	-7	.	?	13µM*
CCc1ccccc1NC(=O)C/C(C)=N/NC(=O)COc1ccccc1C	15%	11µM*	2	?	?	-9%
CC(C)C[C@H](NC(=O)c1[nH]cnc1C(=O)Nc1ccc(CNC(=O)OC(C)(C)C)cc1)C(=O)OC(C)(C)C	?	3.2µM*	-3	8.9µM*	11%	4%
CCOC(=O)C1CCN(CCCSc2ccc(C)cc2)CC1	1%	.	21	.	.	0%[1.84 µM]
O=C(CCN1C(=O)[C@@H]2Cc3ccccc3CN2C1=O)Nc1cccc(F)c1	-17%	-1%	-9	-4%	0%	-17%
O=C(O)c1cc(-c2ccc(-c3ccc(F)cc3)o2)nc2ccccc12	?	?	?	?	?	-5%
COc1cc(S(=O)(=O)Nc2ccc3c(c2)C(=O)N(C)C3=O)ccc1NC(C)=O	1%	.	8	.	3%	3%
CN(C)CCCN(C(=O)COc1ccc(Cl)cc1)c1nc2cc3c(cc2s1)OCO3	9%	11µM*	-27	?	-7%	?
Cc1cc(C)c(S(=O)(=O)/N=C2\C=C(Nc3ccc(C(=O)O)cc3)C(=O)c3ccccc32)c(C)c1	17%	?	-5	10µM*	?	?
COc1ccc(C/C(C)=N/NS(=O)(=O)c2ccc(Br)cc2)cc1	2%	10µM*	-10	?	-1%	1%
CCc1ccc(S(=O)(=O)/N=C2/C=C(Sc3ncn[nH]3)C(=O)c3ccccc32)cc1	3.3µM*	13µM*	0	6.3µM*	?	4.6µM*
O=C(O)CC(NC(=O)Cc1ccc(Cl)cc1)c1ccco1 (centres undefined)	-2%	22%	1	-9%	10%	20%
COC(=O)c1c(C)[nH]c(C(=O)C(C)OC(=O)c2cnc(C)cn2)c1C (centres undefined)	-4%	.	-6	.	0%	-5%
COc1ccccc1N(CC(=O)NCC1CCCO1)C(=O)CNS(=O)(=O)c1ccc(Cl)cc1 (centres undefined)	0%	36%	-8	-11%	1%	0.73µM*
COc1cccc(/C=N/NC(=O)C[n+]2ccccc2)c1O	?	-33%	27	7%	0%	?
CCOCC(=O)NC1CCc2cc(OC(=O)COCC)c(OC)c(OC)c2-c2ccc(SC)c(=O)cc21 (centres undefined)	?	.	9	.	.	0.082µM*
CN1CCN(NC(=S)Nc2ccc(Oc3ccccc3)cc2)CC1	3%	?	-30	-14%	?	-8%
COc1ccc(NC(=O)c2cccs2)cc1C(=O)N1CCN(c2ccccc2)CC1	?	-1%	-21	-1%	7%	?
CN1CCN(C(=O)CN(C2CCCCC2)S(=O)(=O)c2ccc(Br)cc2)CC1	-1%	-12%	0	9%	1%	-2%
CCOC(=O)CN(C)C(=O)CCc1nnc(-c2ccsc2)o1	-1%	14µM*	-4	?	4%	-1%
Nc1ncc2c(n1)-c1cc(Cl)ccc1SC2	0%	4%	16	-10%	?	16%
SMILES	MCF10A rerep	RORgamma inh	Giardia killer	Gal4-VP16 FLuc	BCR signal inh	SW480 rereplic
Cc1cccc(-c2cnn(-c3ccccc3)c2N)c1	4%	-3%	-11	3%	?	18µM*
CCCCC(=O)N(c1ccc(OCC)cc1)C1C=CS(=O)(=O)C1 (centres undefined)	13µM*	-3%	-2	2%	2%	1%
O=C(O)Cc1sc(Nc2ccc(F)cc2)nc1-c1cccs1	21µM*	?	-13	-10%	?	16%
C=CCn1c(SCCOc2ccccc2)nnc1C(C)NC(=O)c1ccccc1 (centres undefined)	0%	?	4	-1%	2%	-7%
CCOc1ccc(OCc2ccc(C(=O)N3CCCC3)o2)cc1	81%	2.5µM*	8	-30%	?	-2%
CCN1C(=O)c2cccc3c(S(=O)(=O)N(C(=O)c4ccncc4)c4ccc(OC)cc4)ccc1c23	?	?	-13	7.9µM*	-11%	-10%
CN(Cc1cccnc1)C(=O)c1ccc2nc(Cc3ccccc3F)oc2c1	19%	?	-29	-19%	0%	16%
O=C(c1cnsn1)N1CCCC(Nc2ccc(F)c(F)c2)C1 (centres undefined)	4%	6%	10	-3%	-1%	23%
Cc1ccc(-n2c(C)c3c(C)nnc(C)c3c2C)cc1C	21%	?	1	-22%	5%	?
COc1ccc(CNC(=S)Nc2cc(C)cc(C)c2)cc1	-12%	4µM*	-7	13µM*	5%	-5%[9.22 µM]
COc1ccccc1CNC(=O)C1CC2Cn3c(nc4cc(C)c(C)cc43)C2N1C (centres undefined)	1%	.	-15	.	1%	18%
O=C(NCc1ccccc1)c1cccc(NC(=O)C2CC2)c1	?	.	-14	.	.	-9%
Cc1ccsc1/C=N/NC(=O)c1ccc2c(c1)OCCO2	-1%	1.4µM*	34	-89%	?	-79%
Cc1cccc2c1NC(=O)/C2=C\C(=O)c1cccs1	?	7.1µM*	4	?	?	?
COc1ccc(CCN2C(=O)C=CC2=O)cc1OC	4.6µM*	.	9	.	.	7.3µM*
COc1cccc(-c2cc(C(=O)Nc3cc(OC)c(OC)c(OC)c3)no2)c1	3.7µM*	12%	-5	-10%	?	?
CC1(c2ccccc2Br)NC(=O)N(CC(=O)Nc2ccc(S(N)(=O)=O)cc2)C1=O (centres undefined)	7%	?	24	22%	12%	-7%
Fc1cccc2sc(Nc3nnc(-c4ccccc4)o3)nc12	23µM*	1.8µM*	-17	2.5µM*	?	12%
CCOCCn1c(N2CCCN(C)CC2)nc2ccccc21	4%	-1%	.	-5%	.	-1%
COc1ccccc1NS(=O)(=O)c1cccc(C(=O)N/N=C/c2ccccc2OCC(=O)O)c1	-2%	-6%	-5	-2%	1%	0%
O=C(O)C(Oc1ccc2ccc(=O)oc2c1)c1ccccc1 (centres undefined)	.	8%	.	1%	.	.

Bioassay records: PubChem, National Center for Advancing Translational Sciences (NCATS)
